# The supplement of paper PMC6555819
# Legend:
# Assay in all cases: PBM binding z-score (relative to random genomic background probes); higher = stronger binding; sequences stand for … in GC…GCGATTGACAGCGTAGAATGAAGG
# [1] = tested on: FXR:RXRa (NR concentration 270 nM, RXRa partner concentration 90 nM)
# Method in brief: (§1)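 Ligand-free nuclear receptor dimers were bound for 1 h to custom Agilent 4×180K protein-binding microarrays. Detection used antibodies against each partner (one per run). Binding z-scores rest on regression-normalized fluorescence, with random background probes as the reference.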
# [2] = tested on: LXRa:RXRa (NR concentration 270 nM, RXRa partner concentration 90 nM)
# Method in brief: as §1
# [3] = tested on: LXRa homodimer (NR concentration 270 nM)
# Method in brief: as §1
# [4] = tested on: LXRb:RXRa (NR concentration 270 nM, RXRa partner concentration 90 nM)
# Method in brief: as §1
# [5] = tested on: LXRb homodimer (NR concentration 270 nM)
# Method in brief: as §1
# [6] = tested on: PPARg:RXRa 270nM:90nM, anti-RXR (NR concentration 270 nM, RXRa partner concentration 90 nM)
# Method in brief: as §1
# [7] = tested on: PPARg:RXRa 30nM:10nM, anti-RXR (NR concentration 30 nM, RXRa partner concentration 10 nM)
# Method in brief: as §1
# [8] = tested on: PPARg:RXRa 90nM:30nM, anti-RXR (NR concentration 90 nM, RXRa partner concentration 30 nM)
# Method in brief: as §1
# [9] = tested on: PPARg:RXRa DBDmut IVT, anti-RXR (DBD mutation: RXRa K156A/R161A, NR concentration 270 nM, RXRa partner concentration 90 nM)
# Method in brief: as §1
# [10] = tested on: PPARg:RXRa IVT, anti-PPARg (NR concentration 270 nM, RXRa partner concentration 90 nM)
# Method in brief: as §1
# [11] = tested on: PPARg DBDmut:RXRa IVT, anti-PPARg (DBD mutation: PPARg1 K132A/R137A, NR concentration 270 nM, RXRa partner concentration 90 nM)
# Method in brief: as §1
# [12] = tested on: PPARg DBDmut IVT, anti-PPARg (DBD mutation: PPARg1 K132A/R137A, NR concentration 270 nM)
# Method in brief: as §1
# [13] = tested on: PPARg homodimer (NR concentration 180 nM)
# Method in brief: as §1
# [14] = tested on: PXR:RXRa (NR concentration 270 nM, RXRa partner concentration 90 nM)
# Method in brief: as §1
# [15] = tested on: PXR homodimer (NR concentration 270 nM)
# Method in brief: as §1
# [16] = tested on: RARa homodimer (NR concentration 270 nM)
# Method in brief: as §1
# [17] = tested on: RARb:RXRa (NR concentration 270 nM, RXRa partner concentration 90 nM)
# Method in brief: as §1
# [18] = tested on: PPARa:RXRa (NR concentration 270 nM, RXRa partner concentration 90 nM)
# Method in brief: as §1
# [19] = tested on: PPARg:RXRa (NR concentration 180 nM, RXRa partner concentration 90 nM)
# Method in brief: as §1
# [20] = tested on: RARa:RXR (NR concentration 270 nM, RXRa partner concentration 90 nM)
# Method in brief: as §1
Sequence,PBM binding z-score [1],PBM binding z-score [2],PBM binding z-score [3],PBM binding z-score [4],PBM binding z-score [5],PBM binding z-score [6],PBM binding z-score [7],PBM binding z-score [8],PBM binding z-score [9],PBM binding z-score [10],PBM binding z-score [11],PBM binding z-score [12],PBM binding z-score [13],PBM binding z-score [14],PBM binding z-score [15],PBM binding z-score [16],PBM binding z-score [17],PBM binding z-score [18],PBM binding z-score [19],PBM binding z-score [20]
TCTTGTAGGTCAAAGGTTAAGAAAGCCGAAGCCT,7.08,6.11,2.09,5.26,1.73,10.7,11.9,12.2,7.87,8.59,1.61,1.68,3.23,5.44,0.389,0.512,5.12,,,
CCGAGTAGGTTACGGGGGGGCATTCAGTGCGAAT,4.53,6.83,3.13,7.21,,4.46,2.55,3.84,5.07,5.61,,,4.19,5.79,7.32,2.21,,3.74,4.54,4.18
TAGCCTAGGTCATAGGCCAGTATACCACGCGAAC,4.26,3.46,0.285,2.09,-0.0669,4.54,2.36,4.03,1.31,3.09,0.284,-0.111,1.91,1.47,-0.481,-0.0614,3.66,,4.51,2.66
ATATGTAGGTGAAGGGTCATTCAGGTTGGTTCGC,4.21,4.29,1.74,3.78,1.03,11.2,11.3,12.7,8.51,8.85,6.44,4.69,6.22,5.27,2.24,1.46,3.3,,,5.79
CCGAGTAGGTTACGAGAGGGCATTCAGTGCGAAT,1.04,7.41,2.68,5.96,,1.64,-0.24,0.958,4.61,3.37,,,2.29,5.07,6.97,-0.345,1.66,2.19,1.48,2.08
TGGAGTAGGTTACGGGGGCATTCAGGGATGAAGA,3.28,3.37,1.38,5.17,,6.49,4.07,5.66,6.12,7.33,,,3.02,3.97,3.87,1.99,3.1,4.73,7.46,3.46
AGAATGAGGTTAAGATTAGGGAAACAGAATACAT,2.33,1.73,0.0443,1.78,-0.185,2.36,0.986,1.91,2.37,2.53,0.926,1.13,1.38,1.24,0.222,1.36,1.91,,2.52,2.11
CCGACTGGGGCAAAGGTCACCATACTCAGTACGA,4.94,4.64,1.94,4.54,-0.206,10,12.4,11.1,5.43,6.94,0.0184,-0.117,4.04,5.34,0.429,1.73,4.73,,,
CTATGTAGGTTAAGGAGGTCATTCAGTTTGAAAG,3.87,4.84,4.54,3.92,,5.71,3.14,5.11,7,7.07,,,2.9,5.67,12,0.704,,5.23,6.14,4.51
ATCTGTAGGTTATCGGGTCATTCAGTTTGCGCAT,3.02,3.6,2.79,3.06,1.36,4.43,1.41,3.37,4.65,5.29,1.81,1.76,2.43,3.86,7.32,1.11,2.71,,3.9,3.93
CTATGTAGGTTAAGGGGGTCAATCAGTTTGAAAG,4.51,4.86,1.5,5.67,,7.41,5.18,7.66,7.42,7.48,,,2.63,5.16,7.48,0.971,3.41,5.86,8.09,5.23
TCGAGTAGGTTACGGGGACATTCAGGGATGAAGA,0.831,0.995,-0.0512,0.999,,3.06,1.81,2.27,4.18,4.72,,,1.95,0.696,-0.0868,0.0881,1.43,2.4,3.19,1.17
CTATGTAGGTTAAGTGGGTCATTCAGTTTGAAAG,1.59,2.35,0.645,2.29,,5.61,2.89,4.9,7.7,7.89,,,1.59,2.36,4.47,0.913,2.15,4.58,5.98,2.23
CTGAGTAGGTTACGAGGGGGCATTCAGTGCGAAT,1.65,7.17,2.04,6.26,,4.41,1.42,3.41,6.01,6.11,,,1.78,4.54,4.99,0.52,2.26,3.73,4.46,3
CCGAGTAGGTTACAAGGGGGCATTCAGTGCGAAT,2.05,7.37,2.35,6.52,,3.68,0.773,2.98,4.32,4.29,,,1.99,4.6,5.19,0.759,2.17,3.41,2.25,3
CTATGTAGCTTAAGGGGGTCATTCAGTTTGAAAG,4.38,4.44,3.06,6.2,,4.6,2.16,3.67,2.86,4.78,,,3.12,5.52,10,1.84,3.33,5.27,3.24,5.18

Sequence,PBM binding z-score [1],PBM binding z-score [2],PBM binding z-score [3],PBM binding z-score [4],PBM binding z-score [5],PBM binding z-score [6],PBM binding z-score [7],PBM binding z-score [8],PBM binding z-score [9],PBM binding z-score [10],PBM binding z-score [11],PBM binding z-score [12],PBM binding z-score [13],PBM binding z-score [14],PBM binding z-score [15],PBM binding z-score [16],PBM binding z-score [17],PBM binding z-score [18],PBM binding z-score [19],PBM binding z-score [20]
CCGAGTAGGTTACGAGGGGGCAGTCAGTGCGAAT,2.18,6.39,0.422,5.55,,3.18,0.853,2.04,4.71,4.53,,,2.79,3.74,1.86,0.525,2.15,3.14,2.19,2.38
TCGAGTTGGTTACGGGGGCATTCAGGGATGAAGA,2.61,2.2,0.889,4.62,,2.84,2.24,2.63,2.18,3.75,,,1.79,3.22,3.31,0.444,1.97,2.89,1.84,2.3
CCGAGTAGGTTACGAGGGGGGATTCAGTGCGAAT,2.34,3.82,0.79,5.43,,3.71,1.57,3.4,5.06,4.91,,,2,3.27,2.11,0.858,1.84,2.99,2.52,2.61
CTATGAAGGTTAAGGGGGTCATTCAGTTTGAAAG,5.47,5.4,3.45,6.37,,6.01,3.46,5.16,3.68,5.15,,,4.25,6.22,13.8,2.51,4.05,5.65,5.21,6.01
TAGAGTAGGTTACGGGGGCATTCAGGGATGAAGA,2.76,3.19,1.55,5.06,,6.43,4.51,5.78,5.84,6.92,,,2.22,3.17,2.11,1.56,2.85,4.61,7.4,3.35
TCGAGTAGGTTACGGGCGCATTCAGGGATGAAGA,0.124,0.321,-0.293,-0.159,,1.62,1.11,1.36,2.38,2.9,,,0.541,-0.126,-0.432,-0.39,0.68,1.4,1.17,0.353
TCGAGGAGGTTACGGGGGCATTCAGGGATGAAGA,5,3.99,0.868,5.71,,5.92,4.08,5.24,3.43,5.82,,,2.53,4.07,2.7,0.971,3.42,5.33,6.77,4.4
CCGAGTAGGTTACGAGGGGGCATTCGGTGCGAAT,1.7,7.08,1.42,6.21,,3.16,0.729,2.56,3.74,4.36,,,1.85,4.83,4.05,0.224,2.22,3.53,2.41,2.98
TCGAGTAGGTTACGGGGGCATTCGGGGATGAAGA,3.14,3.56,0.662,5.09,,5.81,3.14,4.8,5.16,5.85,,,3.02,3.55,2,0.243,2.54,4.28,6.03,3.36
CTATGTCGGTTAAGGGGGTCATTCAGTTTGAAAG,4.86,5.24,4.38,6.42,,6.26,3.98,5.7,4.49,5.96,,,6.84,5.84,8.33,4.21,3.57,5.65,5.4,5.76
CCGAGTAGGTTACGAGGGGGCTTTCAGTGCGAAT,1.47,3.54,0.44,4.05,,2.7,0.558,1.82,4.79,4.3,,,0.789,2.01,0.241,-0.415,1.41,2.66,1.29,1.55
CTATGTAGGTTAAGGGGGTCATACAGTTTGAAAG,5.2,5.02,1.99,6.22,,8.13,6.16,8.11,7.64,7.1,,,3.8,5.63,8.43,2.55,3.77,6.21,8.81,5.95
TCGAGTCGGTTACGGGGGCATTCAGGGATGAAGA,1.7,1.82,0.317,4,,2.62,1.58,2.15,1.87,3.65,,,1.02,2.5,0.347,-0.175,1.71,2.75,1.46,2.15
CTGTGTAGGTTAAGGGGGTCATTCAGTTTGAAAG,5.15,4.93,3.47,6.55,,6.47,4.23,5.78,5.16,6.16,,,3.62,5.84,10.9,2.01,3.67,5.67,6.19,5.48
TCGAGTAGGTTACGGGGGAATTCAGGGATGAAGA,0.979,1.58,0.0777,2.86,,4.02,2.24,3.53,4.46,4.91,,,1.34,1.33,0.36,-0.238,1.62,2.8,3.75,1.17
